Consider 11 molecules from the supplement of paper PMC10105736.

Assay in all cases: MAPPIT interaction score (arbitrary units); higher = stronger binary interaction signal, active = hit call of the paper
The target in one experiment is dnd. Conditions: MAPPIT configuration: N-N; pair source set: screen_2.
For the next experiment, the target named is dre4. Conditions: MAPPIT configuration: N-N; pair source set: Lit-BM-16.
In another experiment the target is dimm. Conditions: MAPPIT configuration: N-N; pair source set: DPIM.
For the next experiment, the target named is flw. Conditions: pair source set: Lit-BM-16.
The target in a further experiment is eIF3f1. Conditions: MAPPIT configuration: N-N; pair source set: Lit-BM-16.
The next experiment concerns the target emb. As to conditions: MAPPIT configuration: N-N; pair source set: Lit-BM-16.
The next experiment concerns the target fon. Conditions: MAPPIT configuration: N-N; pair source set: Finley_Y2H.
The target of another experiment is fz. Conditions: MAPPIT configuration: N-C; pair source set: Lit-BM-16.
For the next experiment, the target named is e(y)2. As to conditions: MAPPIT configuration: N-N; pair source set: screen_2.
The next experiment concerns the target glob1. Conditions: MAPPIT configuration: N-N; pair source set: Lit-BS-16.
The target of another experiment is fwe. As to conditions: MAPPIT configuration: N-C; pair source set: screen_4.

Values without a mark were called inactive.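 The calls were made as follows: active = MAPPIT score above the 99th percentile of random reference set scores in the same batch; inactive = at or below it.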
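Also: HEK293T cells with Epo stimulation, STAT-responsive firefly luciferase reporter, fold induction versus unstimulated cells divided by the larger fold induction of two negative controls lacking either bait or prey.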

B1: PrBP (protein)
chain: MGSDDQSAGDRIQKGFQINYMILRDADSGKIIWQENKDFSAPDQEHEARVPVKILDMRAVSREINFSTIESMENFRLDQKVLFKGRIMEEWFFEMGFVGANTTNTWQSTIEAAPESQMMPAKVLNGNVTIQTSFYDNETLITKSVVRLYYI
On to B1, for which the MAPPIT interaction score in the experiment with dnd was 4.87 (active).

B2: Ssrp (protein)
chain: MTDSLEYNDINAEVRGVLCSGRLKMTEQNIIFKNTKTGKVEQISAEDIDLINSQKFVGTWGLRVFTKGGVLHRFTGFRDSEHEKLGKFIKAAYSQEMVEKEMCVKGWNWGTARFMGSVLSFDKESKTIFEVPLSHVSQCVTGKNEVTLEFHQNDDAPVGLLEMRFHIPAVESAEEDPVDKFHQNVMSKASVISASGESIAIFREIQILTPRGRYDIKIFSTFFQLHGKTFDYKIPMDSVLRLFMLPHKDSRQMFFVLSLDPPIKQGQTRYHYLVLLFAPDEETTIELPFSEAELRDKYEGKLEKEISGPVYEVMGKVMKVLIGRKITGPGNFIGHSGTAAVGCSFKAAAGYLYPLERGFIYIHKPPLHIRFEEISSVNFARSGGSTRSFDFEVTLKNGTVHIFSSIEKEEYAKLFDYITQKKLHVSNMGKDKSGYKDVDFGDSDNENEPDAYLARLKAEAREKEEDDDDGDSDEESTDEDFKPNENESDVAEEYDSNVESDSDDDSDASGGGGDSDGAKKKKEKKSEKKEKKEKKHKEKERTKKPSKKKKDSGKPKRATTAFMLWLNDTRESIKRENPGIKVTEIAKKGGEMWKELKDKSKWEDAAAKDKQRYHDEMRNYKPEAGGDSDNEKGGKSSKKRKTEPSPSKKANTSGSGFKSKEYISDDDSTSSDDEKDNEPAKKKSKPPSDGDAKKKKAKSESEPEESEEDSNASDEDEEDEASD
As to B2, in the experiment with dre4, the MAPPIT interaction score is 0.764.

B3: Lsm12a (protein)
chain: MAAAAASAVNAVNDCFSIGSTVVCTTCFNEEVEGEVLAFDHNTKMLILKCRSKSTEELSDIYAMNLSLCSNVQVIKECNGNFDDPQKLNLEQVKMRLRKTVERRQDYLKSKNADVSPEAQELYRAIAKQYGYNEVSWQGLNIQILNEVTISPPYRVDNVVSSSNNETSCNYIKRIIKQFFNTRPSPVPESGAAASTSSPSVSPTSSSLASGSPVPAN
Consider B3, for which the MAPPIT interaction score with dimm was -0.17.

B4: Nop17l (protein)
chain: MSASRSRNKQSKLCDDERLDISRDEFNRFQEAFGKEEFRKLFFDYVDEIQDPENRKIYESEITQLEKERGVEVRFIHPKPGFVIKTALDGELKCFINIASCEEIQRPKNEVATDPSSGSRGLSWSIPMAQTTSRDDFDAKNNHCKVFDVVFHPDALHLAMRNKQFRQCLIDTALDAIEREYKVSLDRANLKFPKLDYKGIPRPTVIRKMADNPTAEEQEPHPLAHMFPTKPPAPGKQEPRVLPMKTKPSPVPEFTVPRYTIKHSHDVDLSEYTDELDAKLHVTVPRSLVVEIELPLLRSTAECQLDVTSKSIYLFSERQGAKYRLKLDLPFIVDDKAGRARFDTDMRRLSITLPVVRKSIQEQAQMHETLRHFSREDSGVELHSNSESPVEEDPDGELSDSKADISETSSPSVAPANSPFLKSSVHYQLPSKFDCNVLDNVMAFVLHVPNVQPDSIEQLREQRSLHLKFATIGSGYYPTHYAFYVELSAEHEDSSIESAEAEAWDNNVVLKLCLNSQSETPASYLAGLDATELKEYPVHGQYHVKSKGKVNAKKDNAPLDVKFERNQEGHALKVTIRPGTKEEEEDKENQDQEPESDQQQQQQVQNKKPGKKQRKKNKKERSLSESACADMILQEPLAKTNELQPRATFKLPPQRKQRSYSECNDSTGRSHRGILKRFSRYGPRPSMSDSWSSIDDSSSYSCSVDASGTSLFSQSFGGIPEEDRSDAGLSESCKKTVRFNDHIMKQVFRLDSSILGQRKKNQKRRDLKLRAQQRRLSEGDSVDYEETRGSALKQEENPSRNCNDSGLDLTGAAGAHSNNNESDAKNTMMFEMDD
Consider B4, for which the values for the MAPPIT interaction score with flw (MAPPIT configuration: N-C) and in the experiment with flw (MAPPIT configuration: N-N) were 3.31 and 0.884, respectively.

B5: eIF3m (protein)
chain: MTSHPVFIDLSLDEQVQELRKYFKKLGAEISSEKSNKGVEDDLHKIIGVCDVCFKDGEPSQIDGILNSIVSIMITIPLDRGENIVLAYCEKMTKAPNLPLGKVCLQSLWRLFNNLDTASPLRYHVYYHLVQVAKQCEQVLEVFSGVDQLKSQFANCPPSSEQMQKLYRLLHDVTKDTNLELSSKVMIELLGTYTADNACVAREDAMKCIVTALADPNTFLLDPLLSLKPVRFLEGDLIHDLLSIFVSEKLPAYVQFYEDHREFVNSQGLNHEQNMKKMRLLTFMQLAESSPEMTFETLTKELQINEDEVEPFVIEVLKTKLVRARLDQANQKVHISSTMHRTFGAPQWEQLRDLLQAWKENLSTVREGLTSVSSAQLDLARSQKLIH
With B5, in the experiment with eIF3f1, the MAPPIT interaction score was 5.38 (active).

B6: mbo (protein)
chain: MSLTDVLELNKTELFAKIRNGLPVVQRTQNLLDCKDDLLFAWHAKDSCLLVRNWRSSLAAKVNIQFQTLIPSSLVSLEVDRVLASNEGSLVALSGPRGVVIMELPRRWGPDGYYKDGKPVITCRTFGLDTQLFLKNPHLEVRQVRWHPHSVSDSTLLVLLNNNTIRVYNHSKLRHVWQVGPPVLRSGANNSLCDFGELAVDFDIAPAAKPRVTEPETAGNNETTLDKSNKTLVAAKSLPKQERIEWPMVVLRENGNIYILMTGVDSENTRLQGPVTITPQAHDNYGLESCALMIIPSLPPTIVIAESNGKLHHALLMEAEATEHSFNEVDDSVLIEPAEYVVHVLETVELELGISAPATGKEGGNCPIYLKRDLINELRYFAYHNAGLHAVTVSFIAELQRYLESESDEDRLELAVSASAEYILCTKFDSSETVNAVFGLALLQIPAGIVLLLGSGQVISLKLVIDAQLLVTPNENKPVDSEVSQQESGPPFVDTIKSLLQRSVNQPILADKLSSPSAQESFELLNQAIEVLREQYLKRHDLVRAAFTRHINQIQLKKEQQLQEIQDLEQERELISERAHKLAERFEEISYNQELLVRKCNALMQRANASLPNSVIAEREFSQEVIRLNKVTQSLAAGLETAKKTFNKQRYHIAQSQEDLKKNAYELPEKQHRTITEILTQLTGEIDRQITDVKRINKIVGI
As for B6, in the experiment with emb, the MAPPIT interaction score is 0.0885.

B7: Slh (protein)
chain: MLTLRERQINAIKQMLNLNSQQPKALAAEPVWKILIYDRVGQDIISPIISIKELRELGVTLHVQLHSDRDSIPDVPAIYFCLPTDENLDRIQQDFSSGLYDVYHLNFLAPITRSKIENLAAAALHAGCVANIHRVYDQYVNFISLEDDFFILKHQQSDQLSYYAINRANTRDEEMEALMDSIVDSLFALFVTLGNVPIIRCPRNSAAEMVARKLEKKLRENLWDARANLFHMDATQAGGGVFSFQRPVLLLLDRNMDLATPLHHTWSYQALVHDVLDLGLNLVYVEDETASAGARKKPKACDLDRNDRFWMTHKGSPFPTVAEAIQEELESYRNSEEEIKRLKTSMGIEGESDIAFSLVNDTTARLTNAVNSLPQLMEKKRLIDMHTKIATAILNFIKARRLDSFFEIEEKVMSKQTLDRPLLDLLRDGEFGQAEDKLRLYIIYFICAQQLPESEQERLKEALQAAGCDLTALAYVQRWKGIMNRSPSISQATQYEGGGTKTVSMFTKLVSQGSSFVMEGVKNLVVKRHNLPVTKITEQVMECRSNAETDDYLYLDPKLLKGGEVLPKNRAPFQDAVVFMVGGGNYIEYQNLVDFIKQKQTSNVQRRIIYGASTLTNARQFLKELSALGGEIQSPTATS
Regarding B7, in the experiment with fon, the MAPPIT interaction score is -0.252.

B8: Patj (protein)
chain: MHLSADISSALQQIEAVKKGIDESDDPKLQMQTAESLSTILGILQDPVFRTIVHVQDSLSELNAQLAQHPSMLPNDFDIDVAGNLVLSLNGGEVMYDFDEQRSSSHSHSAPGSPDKSGGVGEEPRPQSQNSKGAGVADLYATDYAQIQAIELVNDGTGLGFGIIGARNSGVIVKTILPGGVADKDGRLRSGDHILQIGDVNLHEMVSEQVAAVLRQSGTHVRLVVARPVEQSVPTPQYALEPGTAVVPTRVLVDPAELERYLISTGYPEIFGESSTASTPQTTTEDDRFVYRGETSMLIDPNIDLEELLALPETEKLQVELKKDANGLGITIAGYVCEKEELSGIFVKSVSPGSAADLSGRIRVNDRIIEVDGQSLQGYSNHQAVELLKKSGQVVNLRLERYLRGPKFEQLQQAIAANDKLPSSAPGTPSRAPMPTPVATTSSATTTPSRSITRELEEEALPAPEAFMTTPPSVTTMTTTTLSSFGAGKQLVAVRDSLDGSTKIIPTEVVPLADKTEAKNSGVITRHKYYTDPELSDDAETEIIRKWQKIVGSDVEVIVAQIKKFAVGGLGISLEGTVDVEGGREVRPHHYIRSILPDGPVGVNGVLRSGDELLEVNGERLLGMNHLEVVAILKELPLDVRMVCGRNRNSSLLPFSDDTLKKLSNNFENLLPATDRLVKAKSDGSLATAGSVADGDSVAAAAASFSKLKSRSLEPLTGLAMWSSQPQIIELVKGDRGLGFSILDYQDPLDPNDTLIVIRSLVPGGVAQLDGRLIPGDRLLFVNSINLENASLDQAVQALKGASKGVVRIGVAKPLPMTDNSLKACSNASTTSEETLDAQPSPPALPTVAPPAMPPSASMGAEPDLIPDWRN
In the case of B8, the MAPPIT interaction score in the experiment with fz is 2.4.

B9: Mul1 (protein)
chain: MEFLHESVALGVDLLILGLCAREYVHYKRTAKVLKAAPQYNIDGDLKSVVERQRDKKIPYAVIRGTVTPIGVPLRSSLVPSVSGVLQIVKLHEHRVTRGFAGFWTEQHKLLHESANEMPFELRNQSHGVEIVDALSAAVLDVDVVYDNYEPSNLSLFDHVFGFFSGVRQRGLQTTEEVLREGSFLTAIGELELDGDTLRMQPSNEGPLFLTTATKSTLIKRFEDAKTTTILKLVVCSTISAILVAFIAKKLYRKRKQEREEAKIRERLDTERRERRARSRPHTLSQDQLCVVCSTNPKEIILLPCGHVCLCEDCAQKISVTCPVCRGSIVSKAAAFIA
With B9, the MAPPIT interaction score with e(y)2 was 5.68 (active).

B10: MED6 (protein)
chain: MASRQMTNDHLRLSWHDTQMMATLSPQTVMDYFCRKSNPFYDHMCNNETVRMQRLGPEHLHNMIGLEYILLHVAEPILYVIRKQHRHNPSEATPIADYYIIGGTVYKAPDLANVINSRILNTVVNLQSAFEEASSYARYHPNKGYTWDFSSNKVFSDRSKSDKKDANSAKDENSGTLFQKQRVDMLLAELLRKFPPPIPPMLQNLQQPPPAGDDLNTARNASEMNNATGPLDIKTEGVDMKPPPEKKSK
Take B10: the MAPPIT interaction score with glob1 was -0.386.

B11: Arl8 (protein)
chain: MLALINRILEWFKSIFWKEEMELTLVGLQFSGKTTFVNVIASGQFAEDMIPTVGFNMRKITRGNVTIKVWDIGGQPRFRSMWERYCRGVNAIVYMVDAADLDKLEASRNELHSLLDKPQLAGIPVLVLGNKRDLPGALDETGLIERMNLSSIQDREICCYSISCKEKDNIDITLQWLIQHSKSQSR
For the molecule B11, the MAPPIT interaction score in the experiment with fwe is 3.21.
